# Assay results taken from the supplement of paper PMC6279402.
# Structures can show the parent of a compound that is named as a salt. ± gives the standard deviation of the averaged measurements.
# Test system: A549
# Test: relative viability (normalised to negative control = 1, bortezomib = 0) (fraction); higher = less cytotoxic
# Settings: inflammatory serum-free RHB-A with cytokines + LPS, 5 d + 24 h CellTiter-Blue
# Experimental: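 A549 KRAS-mutant NSCLC cells, pre-treated 5 µM GSK126 or vehicle (DMSO), were seeded at 250 cells/well in 384-well plates in serum-free RHB-A medium with inflammatory cytokines/LPS and treated with Selleck kinase inhibitor and NCI oncology compounds at 30 or 300 nM in triplicate, refreshed at 48 h. Viability was read by CellTiter-Blue after 5 d plus 24 h and normalised per plate with cellHTS2 (mean of bortezomib positive control = 0, mean of negative control = 1).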
# [1] = compound 30 nM, GSK126 pretreatment: 5 uM GSK126
# [2] = compound 30 nM, GSK126 pretreatment: none (vehicle)
# [3] = compound 300 nM, GSK126 pretreatment: 5 uM GSK126
# [4] = compound 300 nM, GSK126 pretreatment: none (vehicle)
smiles,measurement,setting,value
OC[C@H]1O[C@@H](n2cnc3c2N=CNC[C@H]3O)C[C@@H]1O [Pentostatin],relative viability,[1],0.908 ± 0.068
same,relative viability,[2],0.918 ± 0.062
same,relative viability,[3],0.931 ± 0.076
same,relative viability,[4],0.914 ± 0.056
c1cncc(CN2CCC(n3ncc4c(N5CCOCC5)nc(-c5ccc6[nH]ccc6c5)nc43)CC2)c1,relative viability,[1],0.861 ± 0.099
same,relative viability,[2],0.896 ± 0.11
same,relative viability,[3],0.73 ± 0.14
same,relative viability,[4],0.761 ± 0.073
O=c1cc(-c2cccc3c2Sc2ccccc2S3)oc(N2CCOCC2)c1,relative viability,[1],0.781 ± 0.04
same,relative viability,[2],0.845 ± 0.035
same,relative viability,[3],0.833 ± 0.044
same,relative viability,[4],0.875 ± 0.069
COc1cc([C@@H]2c3cc4c(cc3[C@@H](O[C@@H]3O[C@@H]5CO[C@@H](c6cccs6)O[C@H]5[C@H](O)[C@H]3O)[C@H]3COC(=O)[C@H]23)OCO4)cc(OC)c1O [Teniposide],relative viability,[1],0.861 ± 0.062
same,relative viability,[2],0.777 ± 0.076
same,relative viability,[3],0.685 ± 0.037
same,relative viability,[4],0.544 ± 0.072
COc1ccc(-c2cc3c(C)nc(N)nc3n(C3CCC(OCCO)CC3)c2=O)cn1 (stereo not given),relative viability,[1],0.617 ± 0.071
same,relative viability,[2],0.634 ± 0.063
same,relative viability,[3],0.0912 ± 0.017
same,relative viability,[4],0.087 ± 0.014
Nc1ccn([C@@H]2O[C@H](CO)[C@@H](O)C2(F)F)c(=O)n1 [Gemcitabine hydrochloride; Gemcitabine HCl],relative viability,[1],0.396 ± 0.12
same,relative viability,[2],0.264 ± 0.087
same,relative viability,[3],0.39 ± 0.093
same,relative viability,[4],0.19 ± 0.087
CCN1CCN(Cc2ccc(-c3cc4c(N[C@H](C)c5ccccc5)ncnc4[nH]3)cc2)CC1,relative viability,[1],0.695 ± 0.092
same,relative viability,[2],0.693 ± 0.028
same,relative viability,[3],0.446 ± 0.042
same,relative viability,[4],0.414 ± 0.068
Cc1csc(-c2nnc(Nc3ccc(Oc4ncccc4-c4ccnc(N)n4)cc3)c3ccccc23)c1,relative viability,[1],0.692 ± 0.11
same,relative viability,[2],0.593 ± 0.11
same,relative viability,[3],0.512 ± 0.076
same,relative viability,[4],0.441 ± 0.061
c1ccc2c(-c3cnn4cc(-c5ccc(N6CCNCC6)cc5)cnc34)ccnc2c1,relative viability,[1],1.01 ± 0.16
same,relative viability,[2],0.961 ± 0.15
same,relative viability,[3],1.1 ± 0.067
same,relative viability,[4],1.13 ± 0.093
Cc1c(NC(=O)OC[C@@H]2COCCN2)cn2ncnc(Nc3ccc4c(cnn4Cc4cccc(F)c4)c3)c12,relative viability,[1],0.806 ± 0.16
same,relative viability,[2],0.802 ± 0.081
same,relative viability,[3],0.56 ± 0.088
same,relative viability,[4],0.621 ± 0.052
